# A selection: hits, their analogues and other compounds. The true share with any hit is near 1.3%.
# PKA-R2B act: PKA-R2B complex activation; P22694+P31323; AID 504700; 340,000 compounds, 0.079% hits; activation, % at 11.4 µM; PKA-R2B holoenzyme dissociation, Cy5-IP20 fluorescence polarization; R2B truncated from residue 108, S112A mutant; 0% DMSO only, 100% 113 µM cGMP;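 active = activation above a cutoff set at the mean over all compounds plus 3 SD, cut at about 18% in these data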;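 also: higher means more holoenzyme dissociation and a rise in polarization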
# Target sequence (P31323 whole entry, looked up, other chains not shown, the tested form may be a part): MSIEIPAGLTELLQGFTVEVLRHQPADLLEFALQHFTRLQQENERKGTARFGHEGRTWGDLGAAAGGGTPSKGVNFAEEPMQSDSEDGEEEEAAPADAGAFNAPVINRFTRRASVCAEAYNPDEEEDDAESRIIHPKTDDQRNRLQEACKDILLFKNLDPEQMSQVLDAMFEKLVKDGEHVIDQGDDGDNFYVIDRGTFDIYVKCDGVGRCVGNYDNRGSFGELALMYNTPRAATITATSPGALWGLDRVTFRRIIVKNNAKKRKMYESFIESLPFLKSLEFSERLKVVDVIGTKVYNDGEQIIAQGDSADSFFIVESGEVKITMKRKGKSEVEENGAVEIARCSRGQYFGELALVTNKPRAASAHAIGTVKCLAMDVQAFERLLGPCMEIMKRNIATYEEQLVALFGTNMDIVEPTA
# PKA-R1A activ: PKA-R1A complex activation. PKA-R1A dissociation, Cy5-IP20 fluorescence polarization; scaled: DMSO 0%, 113 µM cGMP 100%. activation, % at 11.4 µM. 340,000 compounds, 0.083% hits. AID 504707;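 active = percent activation above the mean of all tested compounds plus 3 SD, cut at about 19% in these data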;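 also: higher means more PKAc released from R1A so a rise in polarization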
# Neddylation inh: blocks human cullin neddylation; P61081+Q13564; TR-FRET cullin neddylation, biochemical; 360,000 compounds, 0.58% hits; inhibition, % at 25 µM; AID 651699; in the data active = inhibition above about 36%
# Rpn11 block: inhibitors of human proteasome Rpn11 | human 26S proteasome, Ub4-pepOG fluorescence polarization; 20S core pre-blocked with epoxomicin | calls only at 20 µM | 360,000 compounds, 0.59% hits | AID 588493;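 active = inhibition at 20 µM, scaled to each plate's controls, above about 33%, limit read from the data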
# Neddyl inh conf: confirmation of human cullin neddylation inhibitors. 1,800 compounds, 13% hits. shares compounds with Neddylation inh. TR-FRET cullin neddylation biochemical assay. calls only at 25 µM. AID 652217; in the data active = inhibition above about 40%;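 also: neddylation substrate is the cullin 1 ring ligase complex with SKP2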
# Numbers without * were called inactive; i = inactive; . = no result shown; + = active, no number.
SMILES,PKA-R2B act,PKA-R1A activ,Neddylation inh,Rpn11 block,Neddyl inh conf
CCOc1ccc(-c2c(C(=O)N/N=C/c3c[nH]c4ccccc34)nnn2-c2nonc2N)cc1,-11.5,-13.4,41.9*,i,i
Cc1cc(=O)oc2ccc(OC(C)C(=O)O)cc12 (stereo not drawn),-6.0,-0.6,45.6*,i,i
CCNC(=O)C1CCCN(C(=O)c2ccc3ccccc3c2)CC1 (stereo not drawn),.,.,1.9,i,.
Nc1nc2ccccc2nc1N,8.8,-12.3,43.4*,i,+
Cc1ccc(-c2n[nH]c(=S)n2/N=C/C=C/c2ccccc2[N+](=O)[O-])cc1,15.8,10.4,-14.8,i,.
O=C(O)c1ccc(COc2ccccc2/C=C2\NC(=O)N(Cc3ccc(F)cc3)C2=O)cc1,2.5,1.1,0.6,i,.
COCCCn1cnc2c(c1=O)c1nc3ccccc3nc1n2CCc1ccccc1,-5.3,4.0,53.6*,i,i
Cc1cc(Nc2nc3c(c(=O)n(C)c(=O)n3C)n2C)n(-c2ccc(Cl)cc2)n1,-6.4,-3.2,39.6*,i,i
CC(=O)Nc1cc(-c2cccc(CO)c2)cn2c(-c3ccc(C(C)=O)cc3)cnc12,.,.,45.2*,i,i
CC(=O)Nc1ccc(NC(=S)NC(=O)c2cc3ccccc3o2)cc1,12.8,-2.3,-7.1,i,.
c1ccc(-c2ccc(-c3ccccn3)s2)nc1,1.3,-6.6,.,i,.
COc1cc(/C=C/C(=O)OCC(=O)Nc2cc(S(=O)(=O)N3CCCCC3)ccc2C)ccc1O,-14.5,-6.4,41.0*,i,i
COc1ccc(Nc2oc(COc3ccccc3OC)nc2C#N)cc1,-4.5,-18.5,42.4*,i,i
COc1ccc(C(=O)OC(C)CN2CCOCC2)cc1 (stereo not drawn),-9.2,-21.0,-3.8,i,.
N/C(=N\c1nc2c(c(=O)[nH]1)CCC2)Nc1cccc(Cl)c1,-8.4,13.8,6.0,i,.
COc1ccc2c(c1)c1ncn(CCN3CCCC3)c(=O)c1n2C,5.2,9.8,.,i,.
Cc1ccc(NC(=O)CSc2ccc(Br)cc2)cc1S(=O)(=O)N1CCOCC1,-2.0,-6.1,-10.0,i,.
O=C(c1cc(Br)ccc1Cl)N1CCN(c2ccc(N3CCOCC3)nn2)CC1,1.3,-12.7,60.3*,i,.
CC1=C(C(=O)N(C(C)C)C(C)C)CC(CC(=O)NCc2cccc3ccccc23)C(=O)N1Cc1ccccc1 (stereo not drawn),.,.,-2.9,i,.
CCOc1ccc(-n2c(O)c(/C=N/NC(=O)C3COc4ccccc4O3)c3ccccc3c2=O)cc1 (stereo not drawn),1.0,0.8,41.6*,i,i
COc1cc(OC)cc(C(=O)N2CCN(c3ccc(N4CCOCC4)nn3)CC2)c1,-6.7,0.6,57.0*,i,.
Cc1ccn2cc(CCNC(=O)COc3ccccc3)nc2c1,4.2,-0.6,27.5,i,.
CC(=O)c1ccc(-c2cnc3c(NC=O)cc(-c4ccc(C(=O)NC5CC5)cc4)cn23)cc1,.,.,48.4*,i,i
O=C1Nc2ccccc2N(C(=O)c2c(F)cccc2F)C1c1nc2ccccc2[nH]1 (stereo not drawn),.,.,52.5*,.,.
Cc1c(C)n(CCCN(C)C)c2ncnc(NC3CCCCC3)c12,0.0,2.2,0.5,i,.
SMILES,PKA-R2B act,PKA-R1A activ,Neddylation inh,Rpn11 block,Neddyl inh conf
Cc1cc(-c2ccccc2)nc2oc(C(=O)NN)c(N)c12,14.4,-1.4,43.4*,i,+
COc1ccc(N/C=C(\C#N)S(=O)(=O)c2ccc(Cl)cc2)c(OC)c1,-0.1,-12.0,11.6,i,.
Cc1c(C(=O)Nc2ccc(S(N)(=O)=O)cc2)oc2ccc(Cl)cc12,6.0,-9.4,44.1*,i,i
Oc1ccc2c(c1)oc1cc(O)ccc12,-5.2,0.5,41.4*,i,i
COc1ccc(CCNc2oc(-c3ccco3)nc2C#N)cc1,-4.6,-12.8,45.3*,i,+
CCc1ccc(NC(=O)c2cc(-c3ccc(OC)cc3)on2)cc1,-3.6,-6.1,.,i,.
CC(C)c1nc2oc3c(=O)[nH]cnc3c2c2c1COC(C)(C)C2,-9.2,-1.8,36.8,i,.
CC(C)Cn1c(N)c(C(=O)COC(=O)CCNS(=O)(=O)c2ccccc2)c(=O)n(C)c1=O,-2.3,2.3,1.8,i,.
O=C(Nc1cc(Oc2ccccc2)cc([N+](=O)[O-])c1)C12CC3CC(C1)CC(n1cnc(Cl)n1)(C3)C2,-4.9,-11.9,-8.1,i,.

# High-throughput results: PubChem BioAssay, several laboratories
